# The whole screen tested about 1,900 compounds, of which about 250 (13%) were called active. About 4% were inconclusive and are not listed. The list is a sample of the results. Entries with a potency or affinity are not part of this list. Values without a mark were called inactive.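 Rule for the calls: active = fitted curve reaches 40% rescue activity at or below the top valid dose, in every test run; inconclusive = test runs disagree, some active and some inactive; inactive = every run misses the threshold or moves the wrong way.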
# Assay: rescue of simvastatin-induced ATP loss – cell-based, C2C12 myotubes, ATP luminescence, cherry pick, dose response (AID 624405);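 note: myotubes are challenged with simvastatin at 10 µM to lower ATP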
# Conditions: 48 h, scaled: DMSO wells 0, geranylgeraniol wells 100; series mostly up to 19.5 µM; rescue activity (ATP increase): at the top concentration
row,SMILES,rescue activity (ATP increase)
1,Clc1ccc(Cn2ncc3c(N4CCOCC4)ncnc32)cc1,20.7%
2,Cc1ccc(Cn2ncc3c(NCCCN(C)C)ncnc32)cc1,23.2%
3,CC(C)CNc1ncnc2c1cnn2Cc1ccc(Cl)cc1,15%
4,CCN(CC)c1ncnc2c1cnn2Cc1ccc(Cl)cc1,29.6%
5,Cc1ccc(Cn2ncc3c(N4CCCC4)ncnc32)cc1,19.3%
6,CCC(C)Nc1ncnc2c1cnn2Cc1ccc(Cl)cc1 (stereo not drawn),3.88%
7,COc1ccccc1N1CCN(C(=O)c2cc(-c3ccc(F)cc3)[nH]c2C)CC1,9.61%
8,COc1cc(C)c(S(=O)(=O)n2ccc(C)n2)cc1C,25.8%
9,C[C@@H]1CN([C@@H](C)CO)C(=O)c2cc(C3=CCCCC3)cnc2O[C@H]1CN(C)Cc1ccccc1F,-13.2%
10,CC(=O)Nc1sc2c(c1C#N)CCC(C)C2 (stereo not drawn),47.3%
11,Cc1noc(C)c1NC(=O)Nc1ccc2c(c1)CC(=O)N([C@H](C)CO)C[C@H](C)[C@@H](CN(C)Cc1ccc(Oc3ccccc3)cc1)O2,-27.8%
12,C[C@H]1CCCCO[C@H](CN(C)S(=O)(=O)c2cccs2)[C@@H](C)CN([C@@H](C)CO)C(=O)c2cc(NC(=O)Nc3ccc(F)cc3)ccc2O1,-16.9%
13,C[C@H](CO)N1C[C@H](C)[C@H](CN(C)Cc2ccc(Oc3ccccc3)cc2)Oc2ccc(NC(=O)Nc3ccc(C(F)(F)F)cc3)cc2CC1=O,-13.6%
14,C[C@H](CO)N1C[C@H](C)[C@@H](CN(C)Cc2ccc(-c3ccccc3)cc2)Oc2ccc(NC(=O)c3ccncc3)cc2CC1=O,18.2%
15,Cc1c(Cl)cccc1NC(=O)CNC(=O)Cc1n[nH]c(=O)c2ccccc12,14.5%
16,C[C@@H]1CCCCO[C@@H](CN(C)C(=O)Nc2cccc3ccccc23)[C@H](C)CN([C@H](C)CO)C(=O)c2cc(NS(=O)(=O)c3ccc(Cl)cc3)ccc2O1,-2.76%
17,O=C(Nc1ccc(S(=O)(=O)N2CCCCCC2)cc1)c1ccco1,-49.5%
18,N#Cc1nc(-c2ccco2)oc1NCCCn1ccnc1,-0.838%
19,N#Cc1nc(COc2ccccc2)oc1N1CCOCC1,-18.8%
20,CCCOc1cc(C)c(Cl)cc1S(=O)(=O)N(CC)CC,4.93%
21,Cc1ccc(S(=O)(=O)Nc2ccc3c(c2)C(=O)N([C@@H](C)CO)C[C@@H](C)[C@H](CN(C)Cc2ccc(Cl)c(Cl)c2)O3)cc1,25.1%
22,C[C@@H]1CCCCO[C@H](CN(C)C(=O)Nc2ccc(F)cc2)[C@H](C)CN([C@@H](C)CO)C(=O)c2cc(NC(=O)Cc3ccccc3)ccc2O1,-7.06%
23,CC(C)c1ccc(CNc2nc3nc4c(c(=O)n3[nH]2)CCC4)cc1,32.7%
24,Cc1ccc(S(=O)(=O)Nc2ccc3c(c2)CC(=O)N([C@@H](C)CO)C[C@H](C)[C@@H](CN(C)S(=O)(=O)c2cccs2)O3)cc1,10.3% [at 21 µM]
25,CN(CC(=O)NCc1ccco1)CC(=O)Nc1ccc(F)c(F)c1F,10.1%
26,COc1cc(NC(=O)COC(=O)c2cc(S(=O)(=O)N3CCOCC3)ccc2F)cc(OC)c1,-14.9%

row,SMILES,rescue activity (ATP increase)
1,COc1cc2c(C(=O)NCCCN3CCN(c4cccc(Cl)c4)CC3)cn(C)c(=O)c2cc1OC,-33.9%
2,COc1ccc(S(=O)(=O)Nc2ccc3c(c2)C(=O)N([C@@H](C)CO)C[C@@H](C)[C@H](CN(C)C(=O)Nc2cccc4ccccc24)OCCCC[C@@H](C)O3)cc1,6.81%
3,COc1cccc(NC(=O)CSc2nc(C)cs2)c1,6.93%
4,Cc1csc(SCC(=O)Nc2cccc(S(=O)(=O)N3CCCC3)c2)n1,-1.35%
5,COc1ccc(S(=O)(=O)Nc2cccc3c2O[C@H](CN(C)C(=O)Nc2ccc(C(F)(F)F)cc2)[C@H](C)CN([C@H](C)CO)C3=O)cc1,36.2%
6,C[C@H](CO)N1C[C@H](C)[C@H](CN(C)Cc2ccc(Oc3ccccc3)cc2)Oc2ccc(NC(=O)Nc3ccc(F)cc3)cc2CC1=O,-9.22% [at 21 µM]
7,C[C@@H]1CN([C@@H](C)CO)C(=O)c2cc(C#Cc3ccccc3F)cnc2O[C@H]1CN(C)S(=O)(=O)c1ccccc1F,23.5%
8,CCN(CC)CC(=O)n1c2c(c3ccccc31)CCCC2,4.55%
9,Clc1ccc(Cn2ncc3c(NCc4ccccc4)ncnc32)cc1,-175%
10,O=C(Nc1ccc(S(=O)(=O)N2CCC(C(=O)NC3CCCCC3)CC2)cc1)c1ccco1,-43.5%
11,Nc1ccc2c(S(=O)(=O)O)cccc2c1S(=O)(=O)O,2.73%
12,O=C(Cn1nnc(-c2ccncc2)n1)N(C1CCCCC1)C1CCCCC1,0.984%
13,COCCn1nnnc1CN(CCc1ccc(OC)c(OC)c1)Cc1cc2ccc(C)cc2[nH]c1=O,-20%
14,COc1ccc(NC(=O)Nc2ccc3c(c2)CC(=O)N([C@@H](C)CO)C[C@@H](C)[C@H](CN(C)C(=O)Nc2cccc4ccccc24)O3)cc1,14.7%
15,O=C(CCC1COc2ccccc2O1)Nc1ccccn1 (stereo not drawn),3.48%
16,C[C@@H]1CCCCO[C@@H](CN(C)S(=O)(=O)c2ccc(Cl)cc2)[C@@H](C)CN([C@@H](C)CO)C(=O)c2cc(NS(C)(=O)=O)ccc2O1,-3.2%
17,C[C@@H]1CCCCO[C@@H](CN(C)S(=O)(=O)c2ccc(Cl)cc2)[C@@H](C)CN([C@H](C)CO)C(=O)c2cc(NS(C)(=O)=O)ccc2O1,-1.83%
18,CCC(=O)c1ccc(OCC(=O)O)cc1,0.815%
19,COc1cc(OC)cc(-c2nc3nc(C)c(CCC(=O)O)c(C)n3n2)c1,6.93%
20,O=C(CSc1nnc2ccccn12)NNC(=O)c1cccc(Cl)c1,21.5%
21,COC(=O)c1ccc(CSc2nc3c(cnn3-c3ccc(C)c(C)c3)c(=O)[nH]2)o1,-19.7%
22,COc1ccc(S(=O)(=O)Nc2ccc3c(c2)C(=O)N([C@H](C)CO)C[C@H](C)[C@@H](CN(C)S(=O)(=O)c2ccc(F)cc2)OCCCC[C@H](C)O3)cc1,-6.4%
23,COc1ccc(CC(=O)Nc2cc(C)on2)cc1,10.1%
24,C[C@@H]1CCCCO[C@H](CN(C)C(=O)Cc2ccccc2)[C@@H](C)CN([C@@H](C)CO)C(=O)c2cc(NS(=O)(=O)c3cn(C)cn3)ccc2O1,-34.5% [at 10 µM]
25,O=S(=O)(c1ccccc1C(F)(F)F)N1CCN(S(=O)(=O)c2ccccc2C(F)(F)F)CC1,16%
26,CN1C(=O)c2cc(NC(=O)c3cnccn3)ccc2OC[C@H]2O[C@H](CC(=O)NCC3CCCCC3)CC[C@H]21,0.092% [at 21 µM]

row,SMILES,rescue activity (ATP increase)
1,O=C(O)c1ccc(C(=O)c2ccc3c(c2)C(=O)N(Cc2ccco2)C3=O)cc1,10.5%
2,Cc1noc(C)c1S(=O)(=O)Nc1ccc2c(c1)C(=O)N([C@H](C)CO)C[C@H](C)[C@@H](CN(C)C(=O)Nc1cccc3ccccc13)O2,27.1% [at 21 µM]
3,COc1ccc(C#Cc2cnc3c(c2)C(=O)N([C@@H](C)CO)C[C@H](C)[C@H](CN(C)C(=O)Nc2cccc(OC)c2)O3)cc1,-1.46%
4,C[C@H](CO)N1C[C@H](C)[C@@H](CN(C)Cc2ccc(C(=O)Nc3ccccc3N)cc2)Oc2ccc(NC(=O)Nc3cccc4ccccc34)cc2C1=O,9.69% [at 16 µM]
5,COc1ccc(NC(=O)Nc2ccc3c(c2)C(=O)N([C@@H](C)CO)C[C@H](C)[C@H](CN(C)Cc2ccc(C(F)(F)F)cc2)OCCCC[C@@H](C)O3)cc1,-38.9%
6,COc1ccc(N=Cc2sc(O)c3ccccc23)cc1,19.5%
7,C[C@@H]1CN([C@H](C)CO)C(=O)c2cc(C3=CCCCC3)cnc2O[C@H]1CN(C)Cc1ccccc1F,-23.7%
8,Cn1c(CCN2CCCCC2)nc2cc(NC(=O)Nc3ccccc3)ccc21,-7.55%
9,CC(C(=O)N1CCCc2ccccc21)N1C(=O)c2ccccc2C1=O (stereo not drawn),-3.35%
10,CCN(CC)C(=O)c1ccc(NS(=O)(=O)c2ccccc2)cc1,0.963%
11,NNC(=O)COc1cccc2cccnc12,37.3%
12,O=c1[nH]c(Nc2ccccc2Cl)cc2ccccc12,-28.7%
13,CC(C)(C)C(=O)COC(=O)CNC(=O)c1ccc(Oc2ccccc2)cc1,0.797%
14,C[C@@H]1CN([C@H](C)CO)C(=O)Cc2cc(N(C)C)ccc2O[C@@H]1CN(C)Cc1ccc(Cl)c(Cl)c1,34.4%
15,Cc1ccc(S(=O)(=O)Nc2ccc3c(c2)CC(=O)N([C@H](C)CO)C[C@@H](C)[C@@H](CN(C)Cc2ccc(Cl)c(Cl)c2)O3)cc1,26.6%
16,C[C@H]1CN([C@@H](C)CO)C(=O)Cc2cc(N(C)C)ccc2O[C@@H]1CN(C)Cc1ccc(Cl)c(Cl)c1,22.2% [at 21 µM]
17,C[C@@H]1CN([C@H](C)CO)C(=O)Cc2cc(NS(C)(=O)=O)ccc2O[C@@H]1CN(C)Cc1ccc(Cl)c(Cl)c1,27.2%
18,Cc1ccc(S(=O)(=O)Nc2ccc3c(c2)CC(=O)N([C@@H](C)CO)C[C@@H](C)[C@@H](CN(C)Cc2ccc(Cl)c(Cl)c2)O3)cc1,13.8% [at 21 µM]
19,C[C@@H]1CN([C@H](C)CO)C(=O)Cc2cc(NS(=O)(=O)c3ccc(Cl)cc3)ccc2O[C@H]1CN(C)Cc1ccc(Cl)c(Cl)c1,32%
20,Cc1ccc(S(=O)(=O)Nc2ccc3c(c2)CC(=O)N([C@@H](C)CO)C[C@@H](C)[C@H](CN(C)Cc2ccc(Cl)c(Cl)c2)O3)cc1,29%
21,Cc1ccc(S(=O)(=O)Nc2ccc3c(c2)CC(=O)N([C@H](C)CO)C[C@@H](C)[C@H](CN(C)Cc2ccc(Cl)c(Cl)c2)O3)cc1,21.4%
22,C[C@H](CO)N1C[C@H](C)[C@@H](CN(C)C(=O)Nc2ccc(C(F)(F)F)cc2)OCCCC[C@H](C)Oc2ccc(NC(=O)Nc3cccc4ccccc34)cc2C1=O,-7.78%
23,CC(=O)c1ccc(NC(=O)c2cc(-c3cccs3)on2)cc1,-10.8%
24,C=C[C@@H]1c2c(F)cccc2N(S(=O)(=O)c2ccc(C)cc2)[C@H](c2ccc(C(=O)OC)cc2)C1(C#N)C#N,-79.5%
25,Cc1noc(C)c1NC(=O)N(C)C[C@@H]1OCCCC[C@@H](C)Oc2ccc(NS(=O)(=O)c3cn(C)cn3)cc2C(=O)N([C@H](C)CO)C[C@@H]1C,-3.29%
26,C[C@@H]1CN([C@H](C)CO)C(=O)Cc2cc(NC(=O)Cc3cn(C)c4ccccc34)ccc2O[C@H]1CN(C)Cc1ccc2c(c1)OCO2,27.4% [at 21 µM]
